Reference: PubChem BioAssay (Tox21)
Inconclusive results are not listed. A number with no mark means an inactive call. Activity calls are given as the source filed them. Calls follow the shape of the dose curve; as a rule, active = well fitted activation curve with a large enough effect in the signal ratio in the repeat runs (not every such curve was filed as active); inconclusive = weak or mixed curves, or effect the other way; inactive = flat fitted curve, though single readings scatter; the % refers to the signal ratio.

test: qHTS assay to identify small molecule agonists of the endoplasmic reticulum stress response signaling pathway (AID 1159516); conditions: ESRE-bla HeLa, ER stress beta-lactamase reporter, 5 h; series mostly up to 61 µM; activation: at the top concentration
Text: National Center for Advancing Translational Sciences [NCATS]
NIH Chemical Genomics Center [NCGC]
U.S. Environmental Protection Agency [EPA]
National Institutes of Environmental Health Sciences [NIEHS]
National Toxicology Program [NTP]
U.S. Food and Drug Administration [FDA]
Endoplasmic Reticulum (ER) plays an important role in cellular signaling, protein folding/maturation, stress response, lipid biosynthesis, calcium storage and release etc. Under stress conditions, proteins in ER misfold or unfold, and leading to the expression of ER stress responsive genes. ER stress has been associated with a variety of pathophysiological conditions such as cancer, inflammation, neurodegenerative diseases, diabetes, ischemic heart disease etc. To identify the compounds that induce ER stress response, an ER stress reporter cell line, CellSensor ESRE-bla HeLa (Life Technologies, Carlsbad, CA) containing a beta-lactamase reporter gene under control of the Endoplasmic reticulum Stress Response Element (ESRE) was used to screen Tox21 10K compound library.
Tox21 Assay Protocol Summary:
ESRE-bla HeLa cells were dispensed at 1,500 cells/6 uL of assay medium per well into black wall/clear-bottom 1536-well plates using a Multidrop Combi (ThermoFisher Scientific, Waltham, MA) dispenser. After the assay plates were incubated at 37 C and 5% CO2 for an overnight, 23 nL of compounds dissolved in DMSO, positive controls or DMSO only was transferred to the assay plate by a Pintool station (Kalypsys, San Diego, CA). The assay plates were incubated at 37 C and 5% CO2 for 5 hr. One uL of LiveBLAzer B/G FRET substrate (Life Technologies) was added using a Flying Reagent Dispenser (Aurora Discovery, San Diego, CA) and the plates were incubated at room temperature for 2 hr. Fluorescence intensity (405 nm excitation, 460 nm and 530 nm emissions) was measured using an Envision plate reader (PerkinElmer, Shelton, CT).
% is scaled to controls: 0 for no effect and ±100 for the full control effect.

SMILES | outcome | activation
O=S(=O)(O)c1cc(S(=O)(=O)O)c2c(N=Nc3ccccc3)c(O)ccc2c1 | inactive | –
CN(CCOc1ccc(CC2SC(=O)NC2=O)cc1)c1ccccn1 (stereo not given) | – | 0.539%
CS(=O)(=O)c1ccc([C@@H](O)[C@@H](CO)NC(=O)C(Cl)Cl)cc1 | inactive | –
CS(=O)(=O)Nc1ccc([N+](=O)[O-])cc1Oc1ccccc1 | – | -3.96%
CCOC(=O)C1OC1c1ccccc1 (stereo not given) | – | 5.61%
C=C1C2CCC(C2)C1(C)C (stereo not given) | – | -3.12% [at 78.8 µM]
Cc1cc(NS(=O)(=O)c2ccc(N)cc2)no1 | – | 0.168%
CCCCOCCO | – | 0.893%
Cn1c([N+](=O)[O-])cnc1COC(N)=O | inactive | –
C=CC(=O)OCCCCCCCC(C)C | – | -0.651%
C[C@@H]1O[C@@H](OC[C@H]2O[C@@H](Oc3c(-c4ccc(O)c(O)c4)oc4cc(O)cc(O)c4c3=O)[C@H](O)[C@@H](O)[C@@H]2O)[C@H](O)[C@H](O)[C@H]1O | inactive | –
O=C(c1ccc(O)cc1)c1ccc(O)cc1O | – | 0.828%
Clc1ccc(Cl)c(Cl)c1Cl | – | 2.19%
CCCCC(CC)COC(=O)CCCCCCCC(=O)OCC(CC)CCCC (stereo not given) | inactive | –
CCCCCCOC(C)=O | – | 1.27% [at 78.8 µM]
Nc1c(S(=O)(=O)O)cc(Br)c2c1C(=O)c1ccccc1C2=O | – | -5.51%
CC(C)NCC(O)COc1cccc2ccccc12 (stereo not given) | – | 1.25%
O=C(O)c1cc(-c2ccccc2)nc2ccccc12 | inactive | –
COC(=O)c1ccc(C(=O)OC)cc1 | inactive | –
C=C(C#N)C(=O)OCC | inactive | –

SMILES | outcome | activation
CCOC(=O)/C=C\C(=O)OCC | inactive | –
Nc1cc(-c2ccncc2)c[nH]c1=O | inactive | –
CCCCC(CC)COC(=O)/C=C\C(=O)OCC(CC)CCCC (stereo not given) | – | 0.002%
NCCc1ccc(O)c(O)c1 | – | -0.874%
O=[N+]([O-])c1cccc(Cl)c1 | inactive | –
OC[C@@H](O)[C@H](O)[C@H](O)[C@@H](O)CO | inactive | –
O=C(Cl)c1c(Cl)c(Cl)c(C(=O)Cl)c(Cl)c1Cl | inactive | –
CCCCCCC(C)(C)S | inactive | –
CCCCCCCCCCC=CC1CC(=O)OC1=O (stereo not given) | inactive | –
CC1CC(OC(=O)c2ccccc2O)CC(C)(C)C1 (stereo not given) | – | 6.14%
CC(C)(C)C1CCC(O)CC1 (stereo not given) | – | -3.66% [at 78.8 µM]
OCCOCCOCCOCCO | – | 0.369%
CCCCCCCCCCCCN | – | -4.83%
CCc1ccccc1O | – | -0.748%
NCc1cccc(CN)c1 | inactive | –
O=C1CCCCC1 | – | -0.433%
Cc1cc(=O)[nH]c(C(C)C)n1 | inactive | –
CC1(C)CC(N=C=O)CC(C)(CN=C=O)C1 (stereo not given) | – | 2.04%
CCOC(=O)[C@H](CCc1ccccc1)N[C@@H](C)C(=O)N1Cc2ccccc2C[C@H]1C(=O)O | – | -1.48% [at 78.8 µM]
CCCCNC(N)=O | inactive | –
